Measurements as given in ChEMBL document CHEMBL2218924, “A broad activity screen in support of a chemogenomic map for kinase signalling research and drug discovery” (Biochem J, 2013).

What was measured:
[1] = target: Tyrosine-protein kinase SYK (Homo sapiens) (UniProt P43405); conditions: at 10 µM
[2] = target: T1, Mitogen-activated protein kinase kinase kinase 7 (Homo sapiens) (UniProt O43318); conditions: at 1 µM
T1 sequence (whole entry): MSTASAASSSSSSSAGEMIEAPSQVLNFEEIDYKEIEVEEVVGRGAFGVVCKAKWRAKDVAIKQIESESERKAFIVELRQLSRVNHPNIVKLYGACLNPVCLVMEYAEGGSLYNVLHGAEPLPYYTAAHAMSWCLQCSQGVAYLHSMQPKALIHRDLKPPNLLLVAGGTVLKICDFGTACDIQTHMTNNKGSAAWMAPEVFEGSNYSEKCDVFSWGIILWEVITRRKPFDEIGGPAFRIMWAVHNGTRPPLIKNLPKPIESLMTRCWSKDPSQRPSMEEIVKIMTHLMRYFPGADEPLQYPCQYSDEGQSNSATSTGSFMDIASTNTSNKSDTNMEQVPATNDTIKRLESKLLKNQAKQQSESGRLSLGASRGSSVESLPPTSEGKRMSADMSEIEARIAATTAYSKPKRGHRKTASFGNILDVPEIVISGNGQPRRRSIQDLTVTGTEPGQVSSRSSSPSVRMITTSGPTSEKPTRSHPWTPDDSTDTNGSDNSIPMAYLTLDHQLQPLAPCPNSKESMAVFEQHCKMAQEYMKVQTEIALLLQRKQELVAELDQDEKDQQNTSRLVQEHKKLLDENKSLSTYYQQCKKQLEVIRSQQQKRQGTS

[3] = target: T1, Mitogen-activated protein kinase kinase kinase 7 (Homo sapiens); conditions: at 10 µM
[4] = target: T2, Serine/threonine-protein kinase TAO1 (Homo sapiens) (UniProt Q7L7X3); conditions: at 1 µM
T2 sequence (whole entry): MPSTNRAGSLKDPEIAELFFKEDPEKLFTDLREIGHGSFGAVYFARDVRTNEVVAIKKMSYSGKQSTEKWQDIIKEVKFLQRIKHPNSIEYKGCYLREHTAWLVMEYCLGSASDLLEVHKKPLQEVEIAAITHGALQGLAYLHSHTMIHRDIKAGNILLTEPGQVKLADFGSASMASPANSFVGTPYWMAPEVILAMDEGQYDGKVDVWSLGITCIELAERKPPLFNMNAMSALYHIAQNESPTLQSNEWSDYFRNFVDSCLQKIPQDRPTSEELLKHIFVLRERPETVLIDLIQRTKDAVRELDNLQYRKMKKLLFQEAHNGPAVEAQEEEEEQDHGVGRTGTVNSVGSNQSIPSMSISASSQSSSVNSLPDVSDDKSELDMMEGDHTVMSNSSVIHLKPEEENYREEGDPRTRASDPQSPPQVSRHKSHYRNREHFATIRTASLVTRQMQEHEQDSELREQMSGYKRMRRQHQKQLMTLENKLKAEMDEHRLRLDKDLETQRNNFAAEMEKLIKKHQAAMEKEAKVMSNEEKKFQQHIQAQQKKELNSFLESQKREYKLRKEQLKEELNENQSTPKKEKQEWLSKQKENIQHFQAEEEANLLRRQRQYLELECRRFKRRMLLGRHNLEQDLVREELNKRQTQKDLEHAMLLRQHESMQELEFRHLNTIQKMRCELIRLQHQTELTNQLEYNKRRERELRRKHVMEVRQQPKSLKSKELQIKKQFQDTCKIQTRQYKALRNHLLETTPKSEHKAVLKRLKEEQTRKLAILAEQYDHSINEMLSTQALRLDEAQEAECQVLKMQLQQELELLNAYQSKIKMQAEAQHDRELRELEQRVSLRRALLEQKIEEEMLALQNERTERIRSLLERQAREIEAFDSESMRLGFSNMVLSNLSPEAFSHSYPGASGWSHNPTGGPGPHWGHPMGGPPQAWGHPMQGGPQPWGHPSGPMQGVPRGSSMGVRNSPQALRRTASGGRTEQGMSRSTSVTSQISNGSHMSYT

[5] = target: T2, Serine/threonine-protein kinase TAO1 (Homo sapiens); conditions: at 10 µM
[6] = target: T3, Serine/threonine-protein kinase TAO2 (Homo sapiens) (UniProt Q9UL54); conditions: at 1 µM
T3 sequence (whole entry): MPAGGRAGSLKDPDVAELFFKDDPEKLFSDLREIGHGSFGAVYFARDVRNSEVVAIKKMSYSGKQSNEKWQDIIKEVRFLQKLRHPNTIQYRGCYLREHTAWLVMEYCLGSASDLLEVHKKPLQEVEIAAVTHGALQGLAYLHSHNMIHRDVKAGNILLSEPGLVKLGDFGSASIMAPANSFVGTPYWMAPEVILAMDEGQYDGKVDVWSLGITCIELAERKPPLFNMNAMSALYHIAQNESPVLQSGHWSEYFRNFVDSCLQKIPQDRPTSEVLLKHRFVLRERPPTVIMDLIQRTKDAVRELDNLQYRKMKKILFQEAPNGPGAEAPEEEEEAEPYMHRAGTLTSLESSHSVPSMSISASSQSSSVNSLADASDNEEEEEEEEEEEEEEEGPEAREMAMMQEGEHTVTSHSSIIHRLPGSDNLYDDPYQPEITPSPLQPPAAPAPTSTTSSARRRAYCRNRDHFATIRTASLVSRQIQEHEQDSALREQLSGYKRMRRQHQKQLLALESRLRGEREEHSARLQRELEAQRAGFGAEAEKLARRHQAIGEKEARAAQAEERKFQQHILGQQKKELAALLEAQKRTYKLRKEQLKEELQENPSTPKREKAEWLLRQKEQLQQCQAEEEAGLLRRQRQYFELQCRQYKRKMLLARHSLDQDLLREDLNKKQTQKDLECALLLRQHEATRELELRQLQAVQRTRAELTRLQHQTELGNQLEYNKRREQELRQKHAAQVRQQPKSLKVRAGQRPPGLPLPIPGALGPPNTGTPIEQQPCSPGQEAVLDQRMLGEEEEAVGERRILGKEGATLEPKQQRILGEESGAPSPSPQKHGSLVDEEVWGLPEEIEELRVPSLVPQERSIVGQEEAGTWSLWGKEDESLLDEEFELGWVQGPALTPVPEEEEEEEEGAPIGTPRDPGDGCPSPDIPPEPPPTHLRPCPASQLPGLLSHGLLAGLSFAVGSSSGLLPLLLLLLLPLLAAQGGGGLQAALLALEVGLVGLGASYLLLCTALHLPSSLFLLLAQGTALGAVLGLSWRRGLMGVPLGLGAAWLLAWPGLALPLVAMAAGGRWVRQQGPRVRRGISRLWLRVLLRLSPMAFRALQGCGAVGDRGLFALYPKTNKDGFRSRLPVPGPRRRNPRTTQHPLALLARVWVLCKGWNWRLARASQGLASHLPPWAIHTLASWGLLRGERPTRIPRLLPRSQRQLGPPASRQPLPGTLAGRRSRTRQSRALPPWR

[7] = target: T3, Serine/threonine-protein kinase TAO2 (Homo sapiens); conditions: at 10 µM
[8] = target: T4, Serine/threonine-protein kinase TAO3 (Homo sapiens) (UniProt Q9H2K8); conditions: at 1 µM
T4 sequence (whole entry): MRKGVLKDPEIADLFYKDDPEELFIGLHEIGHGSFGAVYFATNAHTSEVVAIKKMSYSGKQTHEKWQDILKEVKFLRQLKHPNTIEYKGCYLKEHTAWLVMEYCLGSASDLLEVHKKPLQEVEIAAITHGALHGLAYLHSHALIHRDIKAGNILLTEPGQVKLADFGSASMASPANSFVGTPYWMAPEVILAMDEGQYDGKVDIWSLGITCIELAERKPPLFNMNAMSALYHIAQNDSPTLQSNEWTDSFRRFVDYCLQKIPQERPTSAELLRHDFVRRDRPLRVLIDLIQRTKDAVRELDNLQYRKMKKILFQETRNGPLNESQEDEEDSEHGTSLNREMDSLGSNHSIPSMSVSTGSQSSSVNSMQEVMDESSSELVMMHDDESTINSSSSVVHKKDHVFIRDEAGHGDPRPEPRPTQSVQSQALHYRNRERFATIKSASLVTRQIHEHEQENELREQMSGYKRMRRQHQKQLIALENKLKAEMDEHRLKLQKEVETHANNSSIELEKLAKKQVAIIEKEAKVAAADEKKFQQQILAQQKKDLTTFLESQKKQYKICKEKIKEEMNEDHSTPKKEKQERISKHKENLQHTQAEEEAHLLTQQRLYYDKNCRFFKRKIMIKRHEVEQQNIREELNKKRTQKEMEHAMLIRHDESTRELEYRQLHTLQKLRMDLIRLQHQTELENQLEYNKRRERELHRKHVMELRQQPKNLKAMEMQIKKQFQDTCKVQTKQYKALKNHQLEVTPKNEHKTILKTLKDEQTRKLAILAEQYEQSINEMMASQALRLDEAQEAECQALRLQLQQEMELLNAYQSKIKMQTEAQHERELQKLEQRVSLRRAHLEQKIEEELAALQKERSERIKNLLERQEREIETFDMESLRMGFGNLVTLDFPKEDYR

[9] = target: T4, Serine/threonine-protein kinase TAO3 (Homo sapiens); conditions: at 10 µM
[10] = target: T5, Serine/threonine-protein kinase TBK1 (Homo sapiens) (UniProt Q9UHD2); conditions: at 1 µM
T5 sequence (whole entry): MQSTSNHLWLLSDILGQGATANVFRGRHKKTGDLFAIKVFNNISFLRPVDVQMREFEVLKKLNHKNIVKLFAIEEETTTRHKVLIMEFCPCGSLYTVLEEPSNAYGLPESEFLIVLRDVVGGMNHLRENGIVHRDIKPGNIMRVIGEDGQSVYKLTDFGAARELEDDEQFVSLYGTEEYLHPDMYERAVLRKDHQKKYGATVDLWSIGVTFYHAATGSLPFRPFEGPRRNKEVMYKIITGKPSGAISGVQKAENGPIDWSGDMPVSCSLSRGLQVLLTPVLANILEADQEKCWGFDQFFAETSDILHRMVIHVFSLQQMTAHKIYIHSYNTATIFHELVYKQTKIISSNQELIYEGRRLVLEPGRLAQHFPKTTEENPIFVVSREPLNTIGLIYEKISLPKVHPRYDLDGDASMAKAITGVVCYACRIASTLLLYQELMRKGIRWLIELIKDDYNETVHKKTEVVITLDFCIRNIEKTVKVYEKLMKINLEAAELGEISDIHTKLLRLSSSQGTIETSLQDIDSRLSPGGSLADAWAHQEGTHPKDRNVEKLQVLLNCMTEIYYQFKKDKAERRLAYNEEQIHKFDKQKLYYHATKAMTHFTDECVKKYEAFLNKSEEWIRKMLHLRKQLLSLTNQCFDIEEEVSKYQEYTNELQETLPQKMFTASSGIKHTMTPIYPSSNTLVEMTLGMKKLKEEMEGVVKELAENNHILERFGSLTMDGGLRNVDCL

SMILES: CNc1cc2c(Nc3cccc(Br)c3)ncnc2cn1
- residual activity [1]: 90%
- residual activity [2]: 91%
- residual activity [3]: 90%
- residual activity [4]: 100%
- residual activity [5]: 81%
- residual activity [6]: 110%
- residual activity [7]: 75%
- residual activity [8]: 95%
- residual activity [9]: 90%
- residual activity [10]: 79%
